Test results from the supplement of paper PMC6555819.

Legend:
Assay in all cases: PBM binding z-score (relative to random genomic background probes); higher = stronger binding; sequences stand for … in GC…GCGATTGACAGCGTAGAATGAAGG
[1] = test system: RARb homodimer (NR concentration 270 nM)
How it was run: (§1)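 Binding buffer was PBS pH 7.4 with 2% milk, 0.02% Triton X-100, 1 mM DTT, 0.2 mg/mL BSA and 0.4 mg/ml salmon testes DNA. In it, ligand-free nuclear receptor dimers were incubated 1 h on custom Agilent 4×180K protein-binding microarrays carrying double-stranded probes. Antibodies against each partner (one per run) detected binding, and z-scores were calculated against random background probes after regression normalization of scanned fluorescence.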

[2] = test system: RARg:RXRa (NR concentration 270 nM, RXRa partner concentration 90 nM)
How it was run: as §1

[3] = test system: RARg homodimer (NR concentration 270 nM)
How it was run: as §1

[4] = test system: RXRa DBDmut IVT, anti-RXR (DBD mutation: RXRa K156A/R161A, NR concentration 90 nM)
How it was run: as §1

[5] = test system: RXRa homodimer (NR concentration 180 nM)
How it was run: as §1

[6] = test system: THRa:RXRa (NR concentration 90 nM, RXRa partner concentration 90 nM)
How it was run: as §1

[7] = test system: THRa homodimer (NR concentration 90 nM)
How it was run: as §1

[8] = test system: VDR:RXRa (NR concentration 270 nM, RXRa partner concentration 90 nM)
How it was run: as §1

[9] = test system: VDR homodimer (NR concentration 270 nM)
How it was run: as §1

Sequence	PBM binding z-score [1]	PBM binding z-score [2]	PBM binding z-score [3]	PBM binding z-score [4]	PBM binding z-score [5]	PBM binding z-score [6]	PBM binding z-score [7]	PBM binding z-score [8]	PBM binding z-score [9]
CCGACTGGGTCAGAAAGGTTACCATACCATCCGG	3.1	3.34	3.44	-0.333	3.12	2.09	0.207	4.2	1.14
ACTAGCAGGCCAAGTTTAGGTCACTCAAACAAAG	2.6	3	2.44	0.0394	0.727	3.43	2.59	0.781	0.966
AGAACGAGGGCACGCTGAGTTGAAAGCAGAGTAG	1.16	2.34	2.15	2	1.46	2.13	-0.233	2.29	0.663
AGGATGAGGTTACCAAAGATCAGGGAAACGCTTG	1.18	1.94	1.65	0.402	2.51	2.67	1.29	1.45	0.534
TCATATAGGTAATACAGGTGAAAATCGGCATCTA	0.328	0.729	0.82	1.8	1.72	0.836	0.391	1.32	0.435
CGTCCAAGGTCAGCAGGTCAGTGGAAGCGACGTG	5.03	6.2	6.72	2.48	4.81	3.96	2.37	3.82	1.6
GCTATTAGTTGAGAGGGCAACCGAATGATTCTCG	1.14	0.913	1.01	0.884	0.882	0.555	-0.117	0.311	0.435
CCATACGGGTCACTCCAGGTTATAGCATCGGAGT	2.96	4.24	3.85	0.942	4.03	5.15	0.591	4.11	1.76
AGTCAAAGCTCACTAGGTAACGTAAGATTCAGCT	-0.396	-0.184	-0.065	-0.217	0.00455	0.131	-0.137	-0.551	-0.474
CCTCGGAGGACAACAGGAAGTCAGAGCTGCCAGA	0.0796	0.396	1.06	0.139	-0.479	0.205	-0.14	-0.718	-0.542
TCTAGCAGGCCAGAGGATCACTCAAGAGGTACGG	-0.66	-0.277	-0.18	-0.0121	0.0922	-0.78	-0.974	-0.662	-0.819
ATCTCTAGGTAATACTCAGTTCAGTGAAGAACGC	1.14	0.732	0.671	0.98	0.582	1.37	1.33	1.55	1.89
CCTATTAGTTGACCATAAGGGCAAACGAAGCTCG	1.93	1.48	1.31	0.782	0.751	1.72	1.08	0.834	1.01
AGAACGAGGGCAAGGAGTTGATAGCACGGGTGGC	0.992	1.21	1.49	1.12	0.867	0.885	-0.277		1.93
TCAGACAGGTGAAGGTAACACAGGTACGCAGTCG	1.34	0.896	1	1.56	1.54	1.36	0.868	1.05	0.48
CAAACTAGGTTACGAAAGGTCAAAGTCGAATGAC	5	6.3	5.88	1.6	6.62	4.48	1.51	5.53	2.58
CGAACTAGGTCAAGGAAAGTGAATCTCCGCACGC	2.71	3.5	3.7	1.16	2.43	2.42	0.746		0.143
CCTGCTAGGCCAATGGTCAGCTAAAGCAGCTCGC	0.323	-0.216	0.173	-0.154	-0.899	-0.489	-0.709	-0.792	-0.962
AGAATGAGGTTATACGTAGATAAGGGAAGAAAGT	0.654	1.77	1.26	1.23	2.29	2.11	0.472	1.47	0.781
ATCTCTAGGTAAAGATAGTTCGGTGAATGCAAAT	-0.015	0.125	0.491	0.0249	-0.171	0.322	0.197	0.244	0.151
AGAACGAGGGCACGCTGAGTTGATATCAGAGTAG	1.18	2.05	2.32	2.08	1.32	1.89	-0.269		1.71
TCGCGTAGGTTAGTCGGGGCATTCAGCCAACATA	0.519	0.0765	-0.112	0.21	-0.0315	1.26	-0.0265	2.54	0.208
TAGCCTAGGTCAGATCGGGCCAGTATCCGCTATA	2.26	2.39	3.37	-0.366	1.35	4	0.15	0.43	-0.329
TAGTCTAGGTCAGATCGGGCCAGTATACGCTATA	2.21	2.72	3.51	-0.14	1.39	4.26	0.664	0.995	-0.0113
AGAATGAGGTTATTAAGATCAGTGAATTGCGGTC	0.636	1.21	0.905	2.02	1.67	2.17	0.753	2.5	1.09
TAGCCTAGGTAATTGGGCCAGTATAGTACGCATC	-0.403	-0.17	-0.133	-1.07	-0.301	-0.106	-0.68	-0.627	-0.642
